LEDGF integ inh – blocks HIV-1 LEDGF/p75-dependent DNA integration; 0.64% of 370,000 active; TR-FRET IN-LEDGF/p75 DNA integration, Eu/Cy5; inhibition, % at 3.7 µM;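 active = inhibition above the screen-wide mean plus 3 SD, cut at about 13% in these data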;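 also: signal is the Cy5 over europium emission ratio at 671 and 618 nm; 0% = plate median of compound wells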
UHRF1 binding – human UHRF1 methylated DNA binding inhibitors | 0.75% of 370,000 active | UHRF1 binding to methylated oligo, TR-FRET | inhibition, % at 4.4 µM; in the data active = inhibition above about 21%;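 also: UHRF1 SRA domain binding a hemimethylated CpG hairpin DNA probe; 0% = median of test compound wells and 100% = reference inhibitor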
PLCg1 inh – inhibitors of human phospholipase C gamma1. purified PLC-gamma1, fluorogenic substrate, fluorescence. inhibition, % at 12.2 µM. 0.84% of 370,000 active. AID 720700; in the data active = inhibition above about 9.5%
MBD2 DNA inh – MBD2-methylated oligo binding inhibition. TR-FRET, MBD2 binding to methylated oligonucleotide. inhibition, % at 4.4 µM. 0.31% of 370,000 active. AID 686964; in the data active = inhibition above about 13%
PLC-beta3 inh – PLC-beta3 (human) inhibition, primary screen | 0.18% of 370,000 active | AID 720704 | inhibition, % at 12.2 µM | Q01970 | Purified PLC-beta3, fluorogenic substrate, fluorescence; in the data active = inhibition above about 11%;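 also: 0% = median of compound wells on plate and 100% = full blocker control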
IN multimer act – counter-screen for LEDGF/p75 integration inhibitors: HIV-1 integrase multimerization activators | shares compounds with LEDGF integ inh | TR-FRET HIV-1 integrase multimerization, biochemical | activation, % at 7.7 µM | 17% of 2,000 active; in the data active = activation above about 8.9%
TRFRET interf – optically interferes with TR-FRET readout in LEDGF counter-screen; 2,000 tested, under 10 active; TR-FRET optical interference counterscreen, HIV-1 IN multimerization; shares compounds with LEDGF integ inh; inhibition, % at 7.7 µM;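 active = inhibition above the mean over all tested compounds plus 3 SD, which no compound reached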;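 also: 0% = integrase with antibodies and DMSO and 100% = antibodies without integrase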
IN-LEDGF confirm – confirmation of HIV-1 LEDGF/p75-dependent integration inhibitors; 36% of 2,000 active; TR-FRET LEDGF/p75-dependent HIV-1 integration, biochemical; shares compounds with LEDGF integ inh; inhibition, % at 3.7 µM; in the data active = inhibition above about 14%
An asterisk follows results filed as active; i = inactive; . = no result shown. Hits are enriched below; roughly 2.4% of the tested compounds scored in any of these assays.

SMILES | LEDGF integ inh | UHRF1 binding | PLCg1 inh | MBD2 DNA inh | PLC-beta3 inh | IN multimer act | TRFRET interf | IN-LEDGF confirm
CCOC(=O)N1CCN(C(=O)C[C@@H]2C(=O)N3CCCC4=C3[C@@]2(C(=O)OCC)CCC4)CC1 | 7 | -2 | 1 | 0 | 4 | . | . | .
Cc1cccc2nc(CSCc3ccco3)cn12 | 16* | 5 | -23 | -1 | -35 | -2 | 10 | 13
Cn1cc(Br)c(NS(=O)(=O)c2ccc(Cl)s2)n1 | 25* | 1 | 0 | 1 | -7 | 1 | -4 | -4
COc1cccc(-c2cc(=O)[nH][nH]2)c1 | 21* | 7 | -1 | 0 | -10 | 4 | -21 | 8
COc1cc(C2Nc3ccc4ncccc4c3C3=C2C(=O)CCC3)ccc1O (stereo not drawn) | 27* | -9 | -7 | -13 | -5 | 2 | -10 | -13
O=C(/C=C/c1ccco1)Nc1nc(-c2ccccn2)cs1 | 16* | 4 | -34 | 3 | -63 | 3 | -14 | 16*
O=c1c2c(-c3ccco3)csc2nc(SCc2cn3cccnc3n2)n1-c1ccccc1 | 27* | 32* | -79 | 7 | -95 | 2 | -8 | 22*
Cn1cc(/C=C2\SC(=O)N(c3ccccc3)C2=O)c2ccccc21 | -6 | 1 | 0 | 1 | -1 | . | . | .
COc1ccc(C(=O)Nc2ccc(Cl)cc2C(=O)NCc2ccco2)cc1OC | -2 | 3 | -8 | 5 | -11 | . | . | .
COC(=O)[C@]1(C#N)CC(=O)N(C)[C@@H]1c1ccccc1 | 10 | -1 | 9 | 0 | 0 | . | . | .
O=C1c2nc3cc(-c4ccco4)[nH]n3c(=O)c2CN1C1CCCCC1 | 18* | 13 | -377 | -5 | -444 | 1 | -6 | 5
O=c1cc(-c2ccc(O)c(O)c2)oc2c(C3O[C@H](CO)[C@@H](O)[C@H](O)[C@H]3O)c(O)cc(O)c12 (stereo partly drawn) | 68* | -6 | 1 | 0 | 0 | 81* | -410 | 90*
COC(=O)[C@]12C=CCN1[C@@H](c1ccc(OC)c(OC)c1)c1c(c3ccccc3n1S(=O)(=O)c1ccc(C)cc1)C2 | -2 | 1 | -23 | 0 | -30 | . | . | .
CC(=O)c1c(C)nc2ccc(Br)cc2c1-c1ccccc1 | 2 | 2 | 0 | 1 | 5 | . | . | .
O=c1cc(-c2ccc(O)cc2)oc2c(O)c(O)c(O)c(O)c12 | 41* | 18 | -2 | 9 | -5 | 19* | -94 | 92*
Cc1ccc(NC(=O)c2ccc(CSc3ccccn3)cc2)c(O)c1 | 82* | 1 | -6 | -3 | -15 | 0 | -1 | -3
Cc1cccc(CNc2ncnc3ccc(-c4ccc5c(c4)OCO5)cc23)c1 | 15* | -6 | -28 | -6 | -50 | 0 | 0 | -10
O=C(O)CCCC[C@@H]1SC[C@@H]2NC(=O)N[C@@H]21 | 93* | 1 | 0 | 5 | 1 | 2 | -8 | 96*
CC(C)C1NC2(C(=O)c3ccccc3C2=O)C2C(=O)N(c3ccc(F)cc3)C(=O)C12 (stereo not drawn) | 39* | 0 | -42 | -3 | -65 | 2 | -6 | -1
O=P(O)(c1ccccc1)c1ccccc1O | -2 | 0 | -1 | -3 | 3 | . | . | .
CC(C)CN1C(=O)[C@@]2(CC(=O)N(C)C2c2ccccc2)c2cc(-n3cc(CO)nn3)ccc21 (stereo partly drawn) | -2 | 2 | 1 | -1 | 1 | . | . | .
CC(=O)Nc1ccc(Oc2cnc3ccccc3n2)cc1 | 1 | -5 | 5 | 5 | 2 | . | . | .
O=C1c2ccccc2C(=O)c2c(Nc3ccc(CCO)cc3)ccc(O)c21 | 15* | 0 | 3 | 0 | 2 | 14* | -51 | 0
O=C1C(Nc2cccc(O)c2)=C(N2CCCCC2)C(=O)c2ccccc21 | 20* | 13 | -28 | -6 | -40 | -1 | 4 | 37*
CCCCCCn1c(=O)n2n(c1=O)C[C@]1(OC(=O)NCC3CCCCC3)CN(S(=O)(=O)c3ccc(C)cc3)C[C@]1(O)C2 | -1 | 3 | 0 | 0 | 3 | . | . | .
SMILES | LEDGF integ inh | UHRF1 binding | PLCg1 inh | MBD2 DNA inh | PLC-beta3 inh | IN multimer act | TRFRET interf | IN-LEDGF confirm
CC(C)[C@H](NC(=O)[C@H](C)NC(=O)OC(C)(C)C)C(=O)N1CCC2CCN(Cc3ccccc3)CC21 (stereo partly drawn) | -4 | 4 | -3 | 11 | 0 | . | . | .
O=C(COCc1ccccc1)N1CC[C@H]2[C@H](CCCN2Cc2ccc(F)cc2)C1 | 0 | -2 | -1 | -1 | -1 | . | . | .
CCOC(=O)c1cccc(NC(=O)CN(C)S(=O)(=O)c2ccc(Br)s2)c1 | -4 | 1 | 2 | -1 | 0 | . | . | .
Nc1ccccc1SCC(=O)Nc1ccc(N2CCOCC2)cc1 | 18* | -5 | 4 | -4 | 2 | 2 | -10 | 1
Cc1ccc(-c2nnc(SCC(=O)Nc3ccc4c(c3)OCCO4)n2-c2ccc(Cl)cc2)cc1 | 2 | -3 | 2 | -3 | -1 | . | . | .
Cc1ccc(S(=O)(=O)N2[C@H](CC(=O)c3cccc4ccccc34)OC[C@@H]2C)cc1 | 14* | 8 | 2 | 7 | -9 | 0 | 1 | -4
COc1ccccc1CNc1ccc2c(c1)OC[C@H](CC(C)C)NS2(=O)=O | 20* | -4 | -7 | 3 | -3 | 3 | -10 | -4
O=C(NCc1cccs1)C1CCC(CNS(=O)(=O)c2cccc3cccnc23)CC1 (stereo not drawn) | -5 | 4 | -1 | 4 | -2 | . | . | .
Cc1nn(-c2ccccc2)c2sc(C(=O)N3CCN(Cc4ccc(F)cc4)CC3)cc12 | -1 | 0 | -3 | 6 | -9 | . | . | .
Cc1cccc(-c2n[nH]c(=S)n2/N=C/C=C/c2ccco2)c1 | 29* | 26* | -11 | 11 | -17 | 2 | -12 | 8
COC(=O)[C@]12C[C@H](CC(=O)N3CCSCC3)C(=O)N(Cc3ccc(Cl)cc3Cl)C1=C[C@H](C(C)(C)C)O[C@@H]2C | 9 | -4 | -2 | -5 | 3 | . | . | .
C[C@@H]1/C=C/CC(=O)N2[C@H](CC(=O)N[C@@H]1c1ccccc1)C[C@@H](C)[C@H]2c1ccccc1 | -1 | -1 | -1 | 3 | 0 | . | . | .
CCOC(=O)c1c(C)oc2c1c(C=NCC1CCCO1)c(O)c1ccccc12 (stereo not drawn) | 17* | 9 | -110 | -5 | -151 | 1 | -3 | -1
CN(C)CC(=O)N[C@H]1C[C@@H]2O[C@@H](CO)CC[C@@H]2O[C@@H]1CCc1ccc(C2=CCCCC2)cc1 | 0 | 1 | -2 | -4 | 3 | . | . | .
CCOC(=O)c1c(C)[nH]c(N=Nc2cc(C(=O)O)cc(C(=O)O)c2)c1C | 14* | 11 | -1 | -1 | -5 | 9 | -45 | 2
COc1ccc(C(=O)CCc2ccc(OC)c(OC)c2)cc1 | 7 | 4 | 9 | -1 | 3 | . | . | .
O=C(O)c1cc(-c2ccccc2)nc(-c2ccccc2)c1 | 15* | 1 | -3 | 2 | -19 | 1 | -5 | -10

From PubChem BioAssay
